{"source": "the supplement of paper PMC13380429", "data": [{"test_system": "Vero E6 infected with SARS-CoV-2", "test": "morphology score (similarity to uninfected cells); higher = more like uninfected cells", "details": "24 h", "values": [{"molecule": "Nc1ccccc1NC(=O)c1ccc(CNc2nccc(-c3cccnc3)n2)cc1", "note": "[mocetinostat] (0.833333 µM)", "morphology score": -0.00842}, {"molecule": "N#Cc1ccc(Oc2ccc3c(c2)COB3O)cc1", "note": "[crisaborole] (10 µM)", "morphology score": 0.0741}, {"molecule": "CCOC(=O)[C@H](Cc1ccccc1)NC(=O)c1cc(Cl)c(OCCN2CCN(C)CC2)c(Cl)c1O", "note": "(10 µM)", "morphology score": 0.414}, {"molecule": "CCOC1O[C@H]([C@@H](COCc2ccccc2)OCc2ccccc2)[C@H](OCc2ccccc2)[C@H]1O", "note": "(stereo not given in full) [tribenoside] (10 µM)", "morphology score": -0.0493}, {"molecule": "O=C(OC[C@H]1O[C@@H](OC(=O)c2cc(O)c(O)c(OC(=O)c3cc(O)c(O)c(O)c3)c2)[C@H](OC(=O)c2cc(O)c(O)c(OC(=O)c3cc(O)c(O)c(O)c3)c2)[C@@H](OC(=O)c2cc(O)c(O)c(OC(=O)c3cc(O)c(O)c(O)c3)c2)[C@@H]1OC(=O)c1cc(O)c(O)c(OC(=O)c2cc(O)c(O)c(O)c2)c1)c1cc(O)c(O)c(OC(=O)c2cc(O)c(O)c(O)c2)c1", "note": "[tannic-acid] (10 µM)", "morphology score": -0.112}, {"molecule": "C1CCN2C[C@@H]3C[C@@H](CN4CCCC[C@@H]34)[C@H]2C1", "note": "[sparteine-sulfate] (10 µM)", "morphology score": 0.00477}, {"molecule": "C1CCC(/N=C(\\NC23CC4CC(CC(C4)C2)C3)N2CCOCC2)CC1", "note": "(10 µM)", "morphology score": -0.0395}, {"molecule": "Cc1sc2c(c1C)C(c1ccc(Cl)cc1)=N[C@@H](CC(=O)Nc1ccc(OCCOCCOCCOCCNc3cccc4c3C(=O)N(C3CCC(=O)NC3=O)C4=O)cc1)c1nnc(C)n1-2", "note": "(stereo not given in full) (10 µM)", "morphology score": -0.0682}, {"molecule": "Cc1nnc(-c2ccc3occ(-c4ccc([S+](C)[O-])cc4)c3c2)o1", "note": "(stereo not given) (10 µM)", "morphology score": -0.00242}, {"molecule": "CC(C)(Sc1ccncc1-c1ccc(C#N)c2ccccc12)C(=O)O", "note": "[verinurad] (10 µM)", "morphology score": 0.122}, {"molecule": "CCC[C@@H]1C[C@@H](C(=O)N[C@@H]([C@H]2O[C@H](SC)[C@H](O)[C@@H](O)[C@H]2O)[C@H](C)Cl)N(C)C1", "note": "(10 µM)", "morphology score": -0.131}, {"molecule": "Cc1ccc(-c2ncc(Cl)cc2-c2ccc(S(C)(=O)=O)cc2)cn1", "note": "[etoricoxib] (10 µM)", "morphology score": -0.139}, {"molecule": "CN(C)CCCNC(=O)c1ccc(-c2cc(O)c3ncccc3c2)cc1", "note": "(0.833333 µM)", "morphology score": -0.00508}, {"molecule": "CC[C@H](CC[C@@H](C)[C@H]1CC[C@H]2[C@@H]3CC=C4C[C@@H](O[C@@H]5O[C@H](CO)[C@@H](O)[C@H](O)[C@H]5O)CC[C@]4(C)[C@H]3CC[C@]12C)C(C)C", "note": "[daucosterol] (10 µM)", "morphology score": 0.0785}, {"molecule": "NC(=O)c1cn(Cc2c(F)cccc2F)nn1", "note": "[rufinamide] (10 µM)", "morphology score": 0.218}, {"molecule": "C=CCOc1ccccc1OCC(O)CNC(C)C", "note": "(stereo not given) [oxprenolol] (10 µM)", "morphology score": -0.183}, {"molecule": "CCCC(C)C1(CC)C(=O)NC(=S)NC1=O", "note": "(stereo not given) [thiopental] (10 µM)", "morphology score": 0.132}, {"molecule": "CC(=O)O[C@H]1Cc2ccccc2N(C(N)=O)c2ccccc21", "note": "[eslicarbazepine-acetate] (10 µM)", "morphology score": 0.137}, {"molecule": "CNCCc1ccc(O)c(O)c1", "note": "[deoxyepinephrine] (10 µM)", "morphology score": 0.0423}, {"molecule": "COc1cn(-c2ccc(-n3cccn3)cc2F)nc(-c2ccnn2-c2ccccc2)c1=O", "note": "(10 µM)", "morphology score": 0.0337}, {"molecule": "CCCNS(=O)(=O)Nc1ncnc(OCCOc2ncc(Br)cn2)c1-c1ccc(Br)cc1", "note": "[macitentan] (10 µM)", "morphology score": -0.0952}, {"molecule": "O=C1CCC[C@@H]2[C@H]3CCC[N+]4([O-])CCC[C@@H](CN12)[C@@H]34", "note": "(stereo not given in full) [oxymatrine] (10 µM)", "morphology score": -0.00407}, {"molecule": "CN(C)C/C=C(/c1ccc(Br)cc1)c1cccnc1", "note": "[zimelidine] (10 µM)", "morphology score": 0.166}, {"molecule": "COc1cc(C(=O)NS(=O)(=O)c2ccccc2C)ccc1Cc1cn(C)c2ccc(NC(=O)OC3CCCC3)cc12", "note": "[zafirlukast] (10 µM)", "morphology score": 0.282}, {"molecule": "Cc1cc(-c2nncc3c(C(C)(C)C)c(OCc4ncnn4C)nn23)no1", "note": "(10 µM)", "morphology score": 0.149}, {"molecule": "CC[C@H]1[C@@H]2C[C@H]3[C@@H]4N(C)c5ccccc5[C@]45C[C@@H]([C@@H]2[C@H]5O)N3[C@@H]1O", "note": "[ajmaline] (10 µM)", "morphology score": -0.0982}, {"molecule": "CC[C@@]1(O)C(=O)OCc2c1cc1n(c2=O)Cc2cc3ccccc3nc2-1", "note": "[camptothecin] (0.833333 µM)", "morphology score": -0.218}, {"molecule": "COc1ccccc1N1CCN(CCN(C(=O)C2CCCCC2)c2ccccn2)CC1", "note": "(10 µM)", "morphology score": 0.0947}, {"molecule": "OCCN1CCN(CC/C=C2/c3ccccc3Sc3ccc(Cl)cc32)CC1", "note": "[zuclopenthixol] (0.833333 µM)", "morphology score": 0.0109}, {"molecule": "COc1ccc(CCc2nc3cc(-c4c(C)noc4C)ccc3n2C[C@H](C)N2CCOCC2)cc1Cl", "note": "(0.833333 µM)", "morphology score": -0.0905}, {"molecule": "CCC(C)SSc1ncc[nH]1", "note": "(stereo not given) (10 µM)", "morphology score": -0.172}, {"molecule": "C=C1CC[C@H](O)C/C1=C/C=C1\\CCC[C@]2(C)[C@@H]([C@H](C)CCCC(C)(C)O)CC[C@@H]12", "note": "[calcifediol] (10 µM)", "morphology score": -0.0147}, {"molecule": "O=C(CN1CCN(C(=O)c2ccco2)CC1)Nc1cc(C(F)(F)F)ccc1Cl", "note": "(10 µM)", "morphology score": 0.00654}, {"molecule": "COc1cccc(CCc2ccccc2OCC(CN(C)C)OC(=O)CCC(=O)O)c1", "note": "(stereo not given) [sarpogrelate] (10 µM)", "morphology score": 0.198}, {"molecule": "O=c1ccc2ccc(OCCCCN3CCN(c4cccc5sccc45)CC3)cc2[nH]1", "note": "[brexpiprazole] (10 µM)", "morphology score": 0.0142}, {"molecule": "CCOc1nc2cccc(C(=O)OC(C)OC(=O)OC3CCCCC3)c2n1Cc1ccc(-c2ccccc2-c2nn[nH]n2)cc1", "note": "(stereo not given) [candesartan-cilexetil] (10 µM)", "morphology score": 0.13}, {"molecule": "Cc1cccc(CN2CCN(C(c3ccccc3)c3ccc(Cl)cc3)CC2)c1", "note": "(stereo not given) [meclizine] (10 µM)", "morphology score": 0.0755}, {"molecule": "Cc1ccc2c(-c3ccccc3)nc(=O)n(C(C)C)c2c1", "note": "[proquazone] (10 µM)", "morphology score": 0.0698}, {"molecule": "CN1CCN(CCCCN2C(=O)CN(/N=C/c3ccc(-c4ccc(Cl)cc4)o3)C2=O)CC1", "note": "[azimilide] (10 µM)", "morphology score": 0.0199}, {"molecule": "O=c1c(O)c(-c2ccc(O)c(O)c2)oc2cc(O)ccc12", "note": "[fisetin] (10 µM)", "morphology score": 0.115}]}]}
